Results published in PubChem BioAssay.
Active and inactive are the calls of the source.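 Rule for the calls, unless noted: active = compounds whose cell count with miR-34 switched on is under 0.7 times the count with it off; inactive = the rest.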 Where a SMILES comes first, the peptide text is derived from it. The star is where a group is joined. Cbz = O=C(OCc1ccccc1)*; CH2F = FC*

Assays:
[1] = viability loss with induced miR-34 in A549 – imaging, A549 dox-inducible miR-34, nuclei and caspase counts, primary screen (AID 1347080); settings: A549 miR-34 inducible, Hoechst nuclei count, 48 h
[2] = MELAS cybrid and Rieske KO viability enhancers – cell-based, MELAS cybrids, Rieske KO mouse fibroblasts, CellTiter-Glo, primary screen (AID 1508586;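 active = mean z-score across replicates of 1.96 or higher in either the MELAS or the Rieske mutant cell line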;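 note: z relative to plate mean and SD of compound and empty wells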); settings: low glucose
[3] = stronger effect = lower value, cell number ratio, induced over uninduced
[4] = measured here: relative caspase fold change +Dox/-Dox
[5] = measured here: total cells with miR-34 induction, stronger effect = lower value
[6] = measured here: total cells without miR-34 induction
[7] = MELAS cybrid survival, CellTiter-Glo 48 h, stronger effect = higher value
[8] = Rieske KO mouse fibroblast survival, CellTiter-Glo 72 h
Note: test concentration not given here.

SMILES	fold change [1, 3]	fold change [1, 4]	cell count [1, 5]	cell count [1, 6]	z-score [2, 7]	z-score [2, 8]
CC(C)(Cc1ccc2ccccc2c1)NCC(O)COc1cccc(Cl)c1C#N (stereo unspecified)	0.92 (inactive)	0.745	8560	9310	-0.327 (inactive)	0.584
O=NO	0.914 (inactive)	1.01	8730	9550	-0.254 (inactive)	-0.15
CCN1CC(C)n2c(c(O)c3c(=O)n(Cc4ccc(F)c(Cl)c4)nc(C(=O)NC)c32)C1=O (stereo unspecified)	1.07 (inactive)	0.451	7640	7150	-0.423 (inactive)	0.325
CCOC(=O)Nc1cc(-c2ccc(C)c(NS(C)(=O)=O)c2)nn2c(C)nnc12	1.01 (inactive)	0.716	4010	3970	-0.585 (inactive)	-4.44
COc1ccnc2[nH]cc(C(=O)C(=O)N3CCN(C(=O)c4ccccc4)CC3C)c12 (stereo unspecified)	0.955 (inactive)	0.698	9920	10400	-0.419 (inactive)	0.811
C[C@]12CC[C@H]3c4ccc(O)cc4CC[C@H]3[C@@H]1CC(O)C2O (stereo partly specified)	0.884 (inactive)	0.677	8910	10100	-0.421 (inactive)	-0.251
Fc1ccc(C(c2ccc(F)cc2)N2CCN(CC=Cc3ccccc3)CC2)cc1	0.899 (inactive)	0.978	7880	8760	-0.335 (inactive)	0.411
NC(=O)N1CCC(CC(=O)N2CCC(C3c4ncc(Br)cc4CCc4cc(Cl)cc(Br)c43)CC2)CC1 (stereo unspecified)	1.04 (inactive)	0.678	5310	5110	-0.458 (inactive)	0.637
Cc1ccc(S(=O)(=O)c2ccc([N+](=O)[O-])o2)cc1	1.58 (inactive)	0.353	1860	1180	-1.09 (inactive)	-6.94
C=C1C(=O)OC2C1CCC(C)=CCC[C@@]1(C)OC21 (stereo partly specified)	0.965 (inactive)	0.646	8720	9040	0.936 (inactive)	-0.281
CC(C)OC(=O)C(C)N[P@](=O)(OCC1OC(n2ccc(=O)[nH]c2=O)[C@](C)(F)C1O)Oc1ccccc1 (stereo partly specified)	0.909 (inactive)	0.639	9560	10500	-0.378 (inactive)	0.864
COC1C(O)CC(=O)OC(C)CC=CC=CC(OC2CCC(N(C)C)C(C)O2)C(C)CC(CC=O)C1OC1OC(C)C(OC2C[C@](C)(O)C(O)C(C)O2)C(N(C)C)C1O (stereo partly specified)	0.934 (inactive)	0.625	8350	8940	-0.212 (inactive)	-0.158
CN(C)CCC=C1c2ccccc2Sc2ccc(Cl)cc21	1.02 (inactive)	0.667	7540	7420	-0.469 (inactive)	-0.0938
COC(=O)C(Cc1ccccc1)NC(=O)C(N)CC(=O)O (stereo not drawn) (H-Asp-Phe-OMe; configuration not given here)	0.938 (inactive)	0.532	8220	8770	-0.285 (inactive)	-0.555
CS(=O)(=O)c1ccc(C(O)C(CF)NC(=O)C(Cl)Cl)cc1 (stereo unspecified)	0.937 (inactive)	0.642	8270	8820	0.0143 (inactive)	-0.0314
COC(=O)CC(NC(=O)C(C)NC(=O)C(NC(=O)OCc1ccccc1)C(C)C)C(=O)CF (stereo not drawn) (Cbz-Val-Ala-Asp(OMe)-CH2F; configuration not given here)	0.936 (inactive)	0.758	8620	9210	-0.172 (inactive)	-0.115

SMILES	fold change [1, 3]	fold change [1, 4]	cell count [1, 5]	cell count [1, 6]	z-score [2, 7]	z-score [2, 8]
CN1CCCC1CCO[C@](C)(c1ccccc1)c1ccc(Cl)cc1 (stereo partly specified)	0.919 (inactive)	1.18	7530	8200	-0.384 (inactive)	0.111
Cn1cc(-c2[nH]c3cc(NC(=O)C(N)C4CCCCC4)cc4c3c2C=NNC4=O)cn1 (stereo unspecified)	0.983 (inactive)	1.09	2060	2100	0.356 (inactive)	-0.0626
OCC(CO)NC1C[C@@](O)(CO)C(O)C(O)C1O (stereo partly specified)	0.838 (inactive)	1.1	8490	10100	-0.052 (inactive)	-0.122
Cn1cc(C=CC(=O)c2cccc(F)c2)cc1C=CC(=O)NO	0.9 (inactive)	1.19	7610	8450	-0.416 (inactive)	0.68
COC(=O)C1C(OC)C(OC(=O)c2cc(OC)c(OC)c(OC)c2)C[C@@H]2CN3CCc4c([nH]c5cc(OC)ccc45)[C@H]3C[C@H]12 (stereo partly specified)	0.925 (inactive)	0.845	7190	7770	-0.484 (inactive)	0.995
Cc1cc(Nc2nc(NC(C)c3ncc(F)cn3)ncc2Cl)n[nH]1 (stereo unspecified)	1.07 (inactive)	1.17	1380	1290	0.54 (inactive)	-3.57
NC1CC1c1ccc(-c2cccc(O)c2)cc1 (stereo unspecified)	0.891 (inactive)	0.382	7530	8450	-0.398 (inactive)	0.0465
CC(=O)O[C@@]1(C(C)=O)CC[C@H]2[C@@H]3CC(C)C4=CC(=O)CC[C@]4(C)[C@@H]3CC[C@@]21C (stereo partly specified)	0.92 (inactive)	0.806	7550	8200	-0.365 (inactive)	-0.106
O=C(c1cccc(Cl)c1F)N1CCN(Cc2cccc(Nc3nccs3)n2)CC1	0.822 (inactive)	4.5	2250	2740	-0.421 (inactive)	-0.143
CC1(C)S[C@@H]2C(NC(=O)C(C(=O)O)c3ccccc3)C(=O)N2C1C(=O)O (stereo partly specified)	0.89 (inactive)	0.816	8430	9470	-0.386 (inactive)	-0.157
C=CC1CN2CC[C@H]1C[C@H]2C(O)c1ccnc2ccc(OC)cc12 (stereo partly specified)	0.964 (inactive)	0.844	8110	8420	-0.205 (inactive)	-0.396
COc1ccc(CNc2nc(N3CCCC3CO)ncc2C(=O)NCc2ncccn2)cc1Cl (stereo unspecified)	0.988 (inactive)	1.09	8210	8300	-0.603 (inactive)	-0.114
COc1cc2ncnc(Sc3nnc(C)s3)c2cc1OC	0.954 (inactive)	0.244	5380	5640	2.8 (active)	1.21
COc1c(C)c2c(c(O)c1CC=C(C)CCC(=O)O)C(=O)OC2	1.08 (inactive)	0.86	3150	2920	0.238 (inactive)	0.269
CC(C)CC(NC(=O)CNC(=O)c1cc(Cl)ccc1Cl)B1OC(=O)CC(CC(=O)O)(C(=O)O)O1 (stereo unspecified)	0.814 (inactive)	0.899	1600	1960	-0.37 (inactive)	-3.79
